# Results taken from the supplement of paper PMC6897291.
# Where a name gives a salt, the structure may show the parent alone.
# Test system: U-2932
# Test: growth inhibition by drug alone (1 - RLU/untreated control) (fraction); higher = stronger inhibition
# Conditions: 1000 nM; time (day): 3; 177Lu-lilotomab satetraxetan 0 ug/ml
# Outline: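 Compound doses on the pre-printed Selleck Cambridge Cancer Compound library plates were 10/100 nM for RIVA cells and 10/1,000 nM for U-2932 cells, seeded at 3,000 cells/well. Before seeding, cells were washed after 18 h with or without a radiolabelled anti-CD37 antibody conjugate (~600 MBq/mg; 0.5 µg/ml RIVA, 1 µg/ml U-2932). Growth inhibition was derived from RealTime-Glo luminescence relative to untreated no-drug control wells. Readings were taken daily starting on day 3, each after 1 h at 37°C, and each well's RLU was divided by the mean of 48 such wells per plate and subtracted from 1.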
row,SMILES,growth inhibition by drug alone
1,COc1ccc(S(=O)(=O)Nc2cccnc2Nc2ccc(O)cc2)cc1,0.889
2,C[C@]12CCC(=O)C=C1CC[C@@H]1[C@@H]2[C@@H](O)C[C@@]2(C)[C@H]1CC[C@]2(O)C(=O)CO [Hydrocortisone (Cortisol)],0.303
3,COc1cc(OC2CCN(C)CC2)ccc1Nc1ncc2c(n1)n(C1CCCC1)c(=O)n2C,-0.165
4,Nc1nc(F)nc2c1ncn2[C@@H]1O[C@H](CO)[C@@H](O)[C@@H]1O [Fludarabine (Fludara)],0.0221
5,Nc1nc(Nc2ccc(S(N)(=O)=O)cc2)nn1C(=O)c1c(F)cccc1F,0.297
6,Nc1ncn([C@@H]2O[C@H](CO)[C@@H](O)[C@H]2O)c(=O)n1 [Azacitidine (Vidaza)],-0.188
7,COc1cc2nccc(Oc3ccc(NC(=O)NC4CC4)c(Cl)c3)c2cc1C(N)=O [E7080 (Lenvatinib)],-0.0598
8,Nc1ccn([C@@H]2O[C@H](CO)[C@@H](O)[C@@H]2O)c(=O)n1 [Cytarabine],0.484
9,Nc1cccc2c1C(=O)N(C1CCC(=O)NC1=O)C2=O (stereo not drawn) [Pomalidomide],0.0958
10,CN(C)c1nc(N(C)C)nc(N(C)C)n1 [Altretamine (Hexalen)],-0.122
11,Cc1[nH]c(/C=C2\C(=O)Nc3ccc(S(=O)(=O)N(C)c4cccc(Cl)c4)cc32)c(C)c1C(=O)N1CCN(C)CC1,-0.0486
12,O=C(O[C@@H]1Cc2c(O)cc(O)cc2O[C@@H]1c1cc(O)c(O)c(O)c1)c1cc(O)c(O)c(O)c1 [(-)-Epigallocatechin gallate],-0.0141
13,CCc1c2c(nc3ccc(OC(=O)N4CCC(N5CCCCC5)CC4)cc13)-c1cc3c(c(=O)n1C2)COC(=O)[C@]3(O)CC [Irinotecan HCl Trihydrate (Campto)],0.841
14,S=C(NCc1ccc2c(c1)OCO2)N1CCN(c2ncnc3c2oc2ccccc23)CC1 [Amuvatinib (MP-470)],0.459
15,COc1ccc2c3n(c(=NC(=O)c4cccnc4)nc2c1OC)CCN3,0.165
16,C#Cc1cccc(Nc2ncnc3cc(OCCOC)c(OCCOC)cc23)c1 [Erlotinib HCl],0.731
17,Cc1ccc(-c2cc(C(F)(F)F)nn2-c2ccc(S(N)(=O)=O)cc2)cc1 [Celecoxib],-0.0323
18,N#CC[C@H](C1CCCC1)n1cc(-c2ncnc3[nH]ccc23)cn1,-0.0929
19,CCc1cncnc1N1CCN(Cc2nc3ccc(C(F)(F)F)cc3[nH]2)CC1,0.0626

row,SMILES,growth inhibition by drug alone
1,CCN(CC)C(=S)SSC(=S)N(CC)CC [Disulfiram (Antabuse)],0.981
2,CC(C)[C@H](C(=O)Nc1ccc(C(=O)NO)cc1)c1ccccc1,0.96
3,CC(=O)O[C@]1(C(C)=O)CC[C@H]2[C@@H]3C=C(C)C4=CC(=O)CC[C@]4(C)[C@H]3CC[C@@]21C [Megestrol Acetate],0.0742
4,COc1cc2ncnc(Nc3cccc(Br)c3)c2cc1OC,-0.0358
5,N#Cc1ccc(C(c2ccc(C#N)cc2)n2cncn2)cc1 [Letrozole],-0.0775
6,CC(=O)c1c(C)c2cnc(Nc3ccc(N4CCNCC4)cn3)nc2n(C2CCCC2)c1=O,-0.0353
7,COc1cccc2c1C(=O)c1c(O)c3c(c(O)c1C2=O)C[C@@](O)(C(=O)CO)C[C@@H]3O[C@H]1C[C@H](N)[C@H](O)[C@H](C)O1 [Doxorubicin (Adriamycin)],0.974
8,CC(C)(C)c1[nH]cnc1/C=c1\[nH]c(=O)/c(=C/c2ccccc2)[nH]c1=O [NPI-2358 (Plinabulin)],0.964
9,COc1cc(Nc2ncc3c(n2)-c2ccc(Cl)cc2C(c2c(F)cccc2OC)=NC3)ccc1C(=O)O [MLN8237 (Alisertib)],0.101
10,O=c1[nH]cc(F)c(=O)[nH]1 [Adrucil (Fluorouracil)],0.0564
11,CC(C)c1ccc(Cn2ccc3c4c(N)nc(NC5CC5)nc4ccc32)cc1,0.976
12,CC/C(=C(\c1ccccc1)c1ccc(OCCN(C)C)cc1)c1ccccc1 [Tamoxifen Citrate (Nolvadex)],0.106
13,Cn1cc(C2=C(c3ccc(Cl)cc3Cl)C(=O)NC2=O)c2ccccc21,-0.0209
14,c1ccc(-c2nn3c(c2-c2ccnc4cc(OCCN5CCOCC5)ccc24)CCC3)nc1,0.0168
15,O=C(NCCS(=O)(=O)c1ccc(C(F)(F)F)cn1)c1ccc(Cl)cc1,0.00453
16,Cc1ccc(S(=O)(=O)C=CC#N)cc1,-0.00518
17,CCC1=C[C@@H]2CN(C1)Cc1c([nH]c3ccccc13)[C@@](C(=O)OC)(c1cc3c(cc1OC)N(C)[C@H]1[C@@](O)(C(=O)OC)[C@H](OC(C)=O)[C@]4(CC)C=CCN5CC[C@]31[C@@H]54)C2 [Vinorelbine (Navelbine)],0.971
18,Cc1cc(Nc2cc(N3CCN(C)CC3)nc(/C=C/c3ccccc3)n2)n[nH]1,0.102
19,CN(N=O)C(=O)N[C@@H](C=O)[C@@H](O)[C@H](O)[C@H](O)CO [Streptozotocin (Zanosar)],-0.124
